Assay results from PubChem BioAssay.
Unmarked numbers belong to inactive results. Calls of active or inactive are those of the source.

Test: PSAC antagonists in infected red cells, primary screen, cell-based, P. falciparum Indochina, OD700, 1 h (AID 1154)
Settings: P. falciparum Indochina infected RBC osmotic lysis, higher = more signal, called active from +8 up or from −8 down
`C=CCC(OC(C)=O)[C@@H]1[C@@H](N(Cc2cc3ccccc3o2)C(=O)c2ccc(-c3ccccc3)cc2)c2cc(OCCCO)ccc2N1C(=O)c1ccc2ccccc2n1` (stereo partly specified) gave a z-score of 1.01. Work on `CC(C)c1ccc(NN2C(C(O)C(C)C)C=CC3C(=O)N(c4ccccc4)C(=O)C32)cc1` (stereo unspecified) yielded a z-score of 1.37. With `CCCC[C@H]1OB(O)C[C@H]2C1=C(COC)C[C@H]1C(=O)C=CC(=O)[C@H]12` the z-score was 1.09. Work on `COc1ccc([Si](C)(C)[C@H]2[C@H](CCn3cc([C@H](O)c4ccccc4)nn3)O[C@@]3(C(=O)N(c4ccccc4)c4ccccc43)[C@@H]2C)cc1` yielded a z-score of 6.6. `N#Cc1ccc(C(O)C2C=CC3C(=O)NC(=O)C3N2Nc2ccccn2)cc1` (stereo unspecified) gave a z-score of 0.104. `O=C1C2C=CC(C(O)c3cccs3)N(Nc3ccccc3)C2C(=O)N1c1ccccc1` (stereo unspecified) showed a z-score of 2.55. For `CC(C)=CCN(C(=O)C#Cc1ccccc1)[C@H](CO)c1ccccc1`, the z-score was 16.8 (active). `CCCC[C@@H]1C[C@H]1[C@@H](NC(=O)Cc1ccccc1)c1ccc(Cl)cc1` showed a z-score of 1.15. For `O=C1C2C=CC(C(O)c3ccc([N+](=O)[O-])cc3)N(Nc3ccccc3)C2C(=O)N1c1ccccc1` (stereo unspecified), the z-score was 3.99. `O=C1C2C=CC(C(O)C(c3ccccc3)c3ccccc3)N(Nc3ccccc3)C2C(=O)N1c1ccccc1` (stereo unspecified) showed a z-score of 1.85. `CC(C)CNC(=O)[C@@]1(C)c2ccccc2C(=O)N(Cc2cc(F)cc(C(F)(F)F)c2)[C@H]1c1ccc(CO)cc1` gave a z-score of 2.26. For `Cc1c(NC(=O)/C(C#N)=C/c2ccc(Cl)cc2)c(=O)n(-c2ccccc2)n1C`, the z-score was 6.41. For `CN1C(=O)[C@]2(CCS(=O)(=O)c3ccccc3)N=C(c3ccc(OCCCO)cc3)O[C@@H]2c2ccccc21`, the z-score was 29.6 (active). For `COc1cccc(C[C@H]2C[C@@H](CO[Si](C(C)C)(C(C)C)C(C)C)N3C(=O)[C@@]4(C(C)=O)O[C@@]23[C@@H]2C(=O)N(C)C(=O)[C@@H]24)c1`, the z-score was 1.31. For `CC(=O)n1cc(C(O)C2C=CC3C(=O)N(c4ccccc4)C(=O)C3N2Nc2ccccc2F)c2ccccc21` (stereo unspecified), the z-score was 8 (active). With `CC=CC(O)C1C=CC2C(=O)N(C)C(=O)C2N1NC(=O)OC(C)(C)C` (stereo unspecified) the z-score was -0.597.
